Reference: the supplement of paper PMC11732987, “Enantioselective OTUD7B fragment discovery through chemoproteomics screening and high-throughput optimisation” (Communications Chemistry, 2025)
Values without a mark were called inactive.

Assays:
Assay in all cases: log2 ratio of Biotin-Ahx-Ub-VS probe labelling (fragment/DMSO); higher = less target engagement (more negative = stronger competition), active = hit call of the paper (q ≤ 0.05, log2 ratio ≤ -1)
Conditions in all cases: compound concentration: 200 uM; treatment time: 3 h
ALG13 = target: T1, ALG13 (UniProt Q9NP73)
T1 sequence (whole entry): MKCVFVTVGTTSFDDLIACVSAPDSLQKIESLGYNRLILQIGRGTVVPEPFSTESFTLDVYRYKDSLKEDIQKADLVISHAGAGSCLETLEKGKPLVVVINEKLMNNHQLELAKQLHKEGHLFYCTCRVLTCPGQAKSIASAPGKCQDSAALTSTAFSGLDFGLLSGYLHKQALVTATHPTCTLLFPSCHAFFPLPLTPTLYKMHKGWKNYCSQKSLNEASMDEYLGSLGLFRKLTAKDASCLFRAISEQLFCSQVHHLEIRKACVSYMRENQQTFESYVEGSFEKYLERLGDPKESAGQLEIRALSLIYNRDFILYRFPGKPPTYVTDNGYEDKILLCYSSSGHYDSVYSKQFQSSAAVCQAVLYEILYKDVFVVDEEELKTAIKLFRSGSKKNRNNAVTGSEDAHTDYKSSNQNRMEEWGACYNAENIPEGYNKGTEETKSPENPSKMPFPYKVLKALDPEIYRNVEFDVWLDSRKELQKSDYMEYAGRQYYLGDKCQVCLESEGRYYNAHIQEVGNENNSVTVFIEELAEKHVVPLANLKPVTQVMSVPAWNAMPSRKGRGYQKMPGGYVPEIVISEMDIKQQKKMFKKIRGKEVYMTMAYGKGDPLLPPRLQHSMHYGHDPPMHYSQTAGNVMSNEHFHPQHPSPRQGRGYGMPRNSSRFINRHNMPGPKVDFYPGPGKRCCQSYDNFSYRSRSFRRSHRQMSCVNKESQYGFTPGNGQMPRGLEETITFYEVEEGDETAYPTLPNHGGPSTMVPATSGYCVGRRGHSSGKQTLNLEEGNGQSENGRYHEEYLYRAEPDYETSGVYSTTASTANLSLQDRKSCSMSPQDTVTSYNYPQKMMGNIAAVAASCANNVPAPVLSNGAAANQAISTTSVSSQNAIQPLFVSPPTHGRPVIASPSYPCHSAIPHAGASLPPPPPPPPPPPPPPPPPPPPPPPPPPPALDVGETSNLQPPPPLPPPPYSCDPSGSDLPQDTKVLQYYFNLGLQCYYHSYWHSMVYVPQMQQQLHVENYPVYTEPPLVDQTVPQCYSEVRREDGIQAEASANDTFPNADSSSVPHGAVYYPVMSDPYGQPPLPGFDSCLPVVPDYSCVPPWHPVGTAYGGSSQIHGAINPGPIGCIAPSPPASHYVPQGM
Summary of the method: (§1)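 HEK293T lysate (495 µg per sample, in Tris/CHAPS/IGEPAL buffer with protease inhibitors) was treated in triplicate with fragment at 200 µM or with DMSO for 3 h. It was then treated with Biotin-Ahx-Ub-VS (0.5 µM final) for 1 h. Labelled DUBs were NeutrAvidin-enriched, digested with LysC and trypsin, and run by diaPASEF LC-MS/MS. Spectronaut label-free quantities were global-median-normalised. Values are average log2 ratios fragment/DMSO by unpaired t-test, using proteins with ≥2 unique peptides.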

ATXN3 = ATXN3 (UniProt P54252)
ATXN3, sequence (P54252 whole entry): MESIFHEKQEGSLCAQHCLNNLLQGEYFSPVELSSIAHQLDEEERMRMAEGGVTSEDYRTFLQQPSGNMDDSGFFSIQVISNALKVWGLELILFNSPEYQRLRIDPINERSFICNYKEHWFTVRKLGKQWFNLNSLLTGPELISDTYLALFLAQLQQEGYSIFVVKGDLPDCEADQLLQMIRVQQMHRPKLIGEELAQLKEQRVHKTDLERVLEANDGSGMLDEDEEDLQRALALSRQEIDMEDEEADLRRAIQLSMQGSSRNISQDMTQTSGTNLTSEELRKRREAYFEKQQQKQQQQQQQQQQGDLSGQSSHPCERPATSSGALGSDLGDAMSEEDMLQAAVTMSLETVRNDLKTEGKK
Summary of the method: as §1

BAP1 = target: T2, BAP1 (UniProt Q92560)
T2 sequence (whole entry): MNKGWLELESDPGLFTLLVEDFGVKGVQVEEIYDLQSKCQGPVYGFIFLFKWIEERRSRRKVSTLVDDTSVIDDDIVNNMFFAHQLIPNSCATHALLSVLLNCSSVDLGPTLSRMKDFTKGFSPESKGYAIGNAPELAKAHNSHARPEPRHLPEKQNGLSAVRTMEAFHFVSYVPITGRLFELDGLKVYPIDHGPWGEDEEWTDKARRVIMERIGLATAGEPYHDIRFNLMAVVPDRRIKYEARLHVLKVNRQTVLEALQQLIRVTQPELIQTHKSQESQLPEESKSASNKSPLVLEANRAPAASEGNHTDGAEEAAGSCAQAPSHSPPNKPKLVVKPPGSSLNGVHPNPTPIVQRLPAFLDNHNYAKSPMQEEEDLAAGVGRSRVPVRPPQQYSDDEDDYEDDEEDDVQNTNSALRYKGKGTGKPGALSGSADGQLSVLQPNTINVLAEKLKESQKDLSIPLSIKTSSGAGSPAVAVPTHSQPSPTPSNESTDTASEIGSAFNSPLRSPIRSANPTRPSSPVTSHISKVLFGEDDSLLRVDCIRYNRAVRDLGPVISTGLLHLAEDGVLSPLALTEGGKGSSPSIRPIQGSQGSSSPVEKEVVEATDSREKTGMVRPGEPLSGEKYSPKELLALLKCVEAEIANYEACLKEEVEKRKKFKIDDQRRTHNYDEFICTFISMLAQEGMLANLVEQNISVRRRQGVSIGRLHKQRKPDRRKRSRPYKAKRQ
Summary of the method: as §1

EIF3F = EIF3F (UniProt O00303)
EIF3F, sequence (O00303 whole entry): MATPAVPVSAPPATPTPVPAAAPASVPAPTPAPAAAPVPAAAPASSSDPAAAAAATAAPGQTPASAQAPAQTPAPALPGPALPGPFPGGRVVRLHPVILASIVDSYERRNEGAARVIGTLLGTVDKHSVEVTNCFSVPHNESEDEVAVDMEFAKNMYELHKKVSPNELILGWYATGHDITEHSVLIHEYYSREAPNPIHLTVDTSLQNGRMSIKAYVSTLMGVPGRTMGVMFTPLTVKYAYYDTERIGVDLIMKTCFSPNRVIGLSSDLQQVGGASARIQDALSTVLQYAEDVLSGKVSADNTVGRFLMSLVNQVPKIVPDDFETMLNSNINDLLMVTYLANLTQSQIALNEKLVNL
Summary of the method: as §1

EIF3H = EIF3H (UniProt O15372)
EIF3H, sequence (O15372 whole entry): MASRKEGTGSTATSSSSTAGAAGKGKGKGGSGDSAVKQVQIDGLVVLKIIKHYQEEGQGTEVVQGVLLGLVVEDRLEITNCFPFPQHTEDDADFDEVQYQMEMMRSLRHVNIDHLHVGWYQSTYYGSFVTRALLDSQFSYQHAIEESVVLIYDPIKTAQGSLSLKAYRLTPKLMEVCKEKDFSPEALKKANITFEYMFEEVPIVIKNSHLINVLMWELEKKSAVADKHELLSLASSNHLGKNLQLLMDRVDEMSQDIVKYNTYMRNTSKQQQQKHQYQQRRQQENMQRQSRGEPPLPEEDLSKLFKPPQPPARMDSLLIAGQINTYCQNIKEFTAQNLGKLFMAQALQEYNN
Summary of the method: as §1

FAM105A = target: T3, FAM105A (UniProt Q9NUU6)
T3 sequence (whole entry): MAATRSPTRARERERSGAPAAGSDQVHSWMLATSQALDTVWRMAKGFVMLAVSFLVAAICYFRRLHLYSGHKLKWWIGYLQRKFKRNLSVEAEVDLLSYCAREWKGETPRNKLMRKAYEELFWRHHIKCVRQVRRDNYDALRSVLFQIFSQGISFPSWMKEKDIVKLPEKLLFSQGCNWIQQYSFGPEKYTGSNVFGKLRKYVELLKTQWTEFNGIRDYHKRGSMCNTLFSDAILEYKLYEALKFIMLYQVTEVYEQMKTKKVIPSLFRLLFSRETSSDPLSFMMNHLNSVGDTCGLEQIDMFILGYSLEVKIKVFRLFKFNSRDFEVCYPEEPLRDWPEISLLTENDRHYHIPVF
Summary of the method: as §1

OTUB1 = OTUB1 (UniProt Q96FW1)
OTUB1, sequence (Q96FW1 whole entry): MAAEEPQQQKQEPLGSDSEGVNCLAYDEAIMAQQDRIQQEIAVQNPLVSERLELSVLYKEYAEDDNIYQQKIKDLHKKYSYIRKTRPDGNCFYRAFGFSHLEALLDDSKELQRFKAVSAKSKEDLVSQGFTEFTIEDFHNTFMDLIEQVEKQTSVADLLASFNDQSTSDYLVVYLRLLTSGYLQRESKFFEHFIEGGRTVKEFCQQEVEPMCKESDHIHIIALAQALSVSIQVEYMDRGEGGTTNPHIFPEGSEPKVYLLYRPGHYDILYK
Summary of the method: as §1

OTUD4 = target: T4, OTUD4 (UniProt Q01804)
T4 sequence (whole entry): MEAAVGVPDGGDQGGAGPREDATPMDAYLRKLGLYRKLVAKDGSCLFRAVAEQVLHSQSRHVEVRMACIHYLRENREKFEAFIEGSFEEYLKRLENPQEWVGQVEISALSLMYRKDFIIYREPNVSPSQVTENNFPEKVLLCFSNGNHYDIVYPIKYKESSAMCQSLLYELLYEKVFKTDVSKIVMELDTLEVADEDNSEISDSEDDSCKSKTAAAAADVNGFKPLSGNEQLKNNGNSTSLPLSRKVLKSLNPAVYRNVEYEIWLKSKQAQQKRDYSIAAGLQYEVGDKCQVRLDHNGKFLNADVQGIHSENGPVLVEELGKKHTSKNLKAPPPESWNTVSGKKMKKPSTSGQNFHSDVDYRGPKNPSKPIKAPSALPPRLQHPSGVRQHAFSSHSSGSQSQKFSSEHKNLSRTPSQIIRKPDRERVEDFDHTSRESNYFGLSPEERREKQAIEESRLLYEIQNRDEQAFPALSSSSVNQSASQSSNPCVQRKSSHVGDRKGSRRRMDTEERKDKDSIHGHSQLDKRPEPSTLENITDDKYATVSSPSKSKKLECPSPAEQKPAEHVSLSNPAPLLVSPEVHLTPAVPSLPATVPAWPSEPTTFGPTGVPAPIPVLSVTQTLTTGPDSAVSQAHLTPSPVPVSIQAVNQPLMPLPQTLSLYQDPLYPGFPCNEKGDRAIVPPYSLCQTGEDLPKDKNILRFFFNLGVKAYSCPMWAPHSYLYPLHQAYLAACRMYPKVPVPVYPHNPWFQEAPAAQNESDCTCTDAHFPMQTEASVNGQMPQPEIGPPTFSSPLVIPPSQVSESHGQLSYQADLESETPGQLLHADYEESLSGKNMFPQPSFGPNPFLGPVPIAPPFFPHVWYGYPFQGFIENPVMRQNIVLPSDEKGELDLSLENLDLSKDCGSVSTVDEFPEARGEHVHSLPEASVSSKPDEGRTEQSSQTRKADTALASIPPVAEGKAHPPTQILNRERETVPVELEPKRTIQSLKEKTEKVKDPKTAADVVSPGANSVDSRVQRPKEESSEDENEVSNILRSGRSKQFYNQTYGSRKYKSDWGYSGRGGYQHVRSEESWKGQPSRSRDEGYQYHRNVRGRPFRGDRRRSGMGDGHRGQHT
Summary of the method: as §1

OTUD5 = target: T5, OTUD5 (UniProt Q96G74)
T5 sequence (whole entry): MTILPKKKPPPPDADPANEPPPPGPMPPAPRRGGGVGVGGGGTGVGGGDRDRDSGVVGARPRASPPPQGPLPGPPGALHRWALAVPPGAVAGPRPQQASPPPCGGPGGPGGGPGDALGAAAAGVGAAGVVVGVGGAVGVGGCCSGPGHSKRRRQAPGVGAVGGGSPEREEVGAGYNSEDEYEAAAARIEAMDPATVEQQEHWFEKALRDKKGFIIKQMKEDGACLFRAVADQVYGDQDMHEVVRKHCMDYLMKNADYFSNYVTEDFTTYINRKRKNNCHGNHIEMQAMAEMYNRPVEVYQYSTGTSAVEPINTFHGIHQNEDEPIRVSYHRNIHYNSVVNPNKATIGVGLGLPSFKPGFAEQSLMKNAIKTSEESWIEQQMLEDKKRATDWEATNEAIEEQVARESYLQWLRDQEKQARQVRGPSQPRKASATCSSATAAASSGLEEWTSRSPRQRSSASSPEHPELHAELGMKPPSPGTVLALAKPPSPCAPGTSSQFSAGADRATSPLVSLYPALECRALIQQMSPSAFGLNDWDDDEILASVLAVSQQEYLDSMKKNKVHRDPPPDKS
Summary of the method: as §1

O=C(CCl)NC1CCC(C(F)(F)F)CC1 (centres undefined)
log2 ratio of Biotin-Ahx-Ub-VS probe labelling (ALG13): 0.187 | log2 ratio of Biotin-Ahx-Ub-VS probe labelling (ATXN3): -0.373 | log2 ratio of Biotin-Ahx-Ub-VS probe labelling (BAP1): -1.11 (active) | log2 ratio of Biotin-Ahx-Ub-VS probe labelling (EIF3F): -0.798 | log2 ratio of Biotin-Ahx-Ub-VS probe labelling (EIF3H): -0.225 | log2 ratio of Biotin-Ahx-Ub-VS probe labelling (FAM105A): -0.0674 | log2 ratio of Biotin-Ahx-Ub-VS probe labelling (OTUB1): 0.207 | log2 ratio of Biotin-Ahx-Ub-VS probe labelling (OTUD4): -0.576 | log2 ratio of Biotin-Ahx-Ub-VS probe labelling (OTUD5): -0.288
